From PubChem BioAssay AID504692 (The Scripps Research Institute Molecular Screening Center, 2011) come the findings set out here.

The whole screen tested about 340,000 compounds, of which about 2,000 (0.59%) were called active. No stated cut-off is given here; in the data, active means activation mostly above about 9.5% (no sharp cut-off); inactive means mostly below about 7.6%. The entries come from a sample that favours actives as a whole.

In this assay the target is 5-hydroxytryptamine receptor 5A (Homo sapiens) (UniProt P47898). Description: HTR5A agonists in luminescence cell assay, primary screen, counter-screen for OPRM1-OPRD1 heterodimer agonist project, full-deck HTS (AID 504692).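 Further: 0% = cells with vehicle only and 100% = reference agonist.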 As to conditions: cell-based, at 9.3 µM, hits give high values.
Chain of 5-hydroxytryptamine receptor 5A (Homo sapiens) (P47898 whole entry, looked up): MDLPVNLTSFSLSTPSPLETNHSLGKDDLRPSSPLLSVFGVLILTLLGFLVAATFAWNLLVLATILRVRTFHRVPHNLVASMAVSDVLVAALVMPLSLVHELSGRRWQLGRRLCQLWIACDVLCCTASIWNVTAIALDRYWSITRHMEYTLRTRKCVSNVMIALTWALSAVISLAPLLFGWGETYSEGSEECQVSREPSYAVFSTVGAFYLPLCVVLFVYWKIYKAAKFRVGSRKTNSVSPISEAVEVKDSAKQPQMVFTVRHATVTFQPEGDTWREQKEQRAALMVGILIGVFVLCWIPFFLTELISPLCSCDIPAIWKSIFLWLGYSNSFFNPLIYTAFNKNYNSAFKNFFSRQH
As to `COc1ccc(CCNC(=O)C(Sc2ccccn2)c2ccccc2)cc1OC` (stereo unspecified), the activation is 2.72% (inactive).
In the case of `CCOC(=O)c1c(-c2ccc(C)cc2C)csc1NC(=O)CSc1nnnn1C` it was 0.24% (inactive); in that of `CN(CC(=O)Nc1ccc(F)cc1)CC(=O)Nc1ccc(Cl)c(S(=O)(=O)N2CCOCC2)c1`, 5.23% (inactive); in that of `CC1CCN(S(=O)(=O)c2ccc3c(ccn3CC(=O)O)c2)CC1`, 9.91% (active).
The figure for `O=S(=O)(NC1CCCC1)c1ccc(-n2cnnn2)cc1` is 4.29% (inactive).
Regarding `COc1ccc(C(CCN(Cc2ccc(OC)c(OC)c2)C(=O)CCl)c2ccccc2)cc1` (stereo unspecified), the activation is 44.4% (active).
The figure for `CC(CCn1cccn1)NC(=O)CCc1nnc(CCc2ccccc2)o1` (stereo unspecified) is 4.98% (inactive).
The figure for `CC1=C(C)CC2C(=O)N(c3cccc4ccccc34)C(=O)C2C1` (stereo unspecified) is 1.96% (inactive); for `CSCCC(NS(=O)(=O)/C=C/c1ccccc1)C(=O)N1CCC(C)CC1` (stereo unspecified) it is -0.99% (inactive); for `O=C(O)COc1ccc(/C=N/O)cc1Br` it is 1.32% (inactive).
In the case of `O=C(NC1(C(F)(F)F)N=C2SCCN2C1=O)c1ccco1` (stereo unspecified) it was 3.99% (inactive).
For `COc1ccc(-c2nc(CS(=O)(=O)CC(=O)NCc3cccc(Br)c3)c(C)o2)cc1`, the activation was 4.07% (inactive).
As to `O=C(CCC(=O)c1cccs1)Nc1nc2ccccc2s1`, the activation was 6.03% (inactive).
Turning to `CCOC(=O)C1CCCN(S(=O)(=O)c2ccc(-n3cnnn3)c(C)c2)C1` (stereo unspecified), the activation was 1.69% (inactive).
In the case of `COc1cccc(CNCc2ccc3c(c2)OCO3)c1`, the activation is 9.7% (inactive).
As to `O=C(COC(=O)CCCNC(=O)c1ccc(Cl)cc1)Nc1cc(Cl)ccc1Cl`, the activation was 7.08% (inactive).
In the case of `CNC(=O)c1c(NC(NC(=O)c2ccco2)C(=O)c2ccc(Cl)cc2)sc2c1CCCC2` (stereo unspecified) it was -4.03% (inactive); in that of `C[C@H]1[C@H]2c3nc4ccccc4n3C[C@H]1ON2C1CCCCC1`, 1.56% (inactive); in that of `COc1cccc(OCC(=O)Nc2ccccc2C(N)=O)c1`, 18.3% (active).
The figure for `O=C(Nc1ccncc1)c1cc(-c2ccccn2)nc2ccc(Br)cc12` is -4.88% (inactive).
Consider `COc1ccc(C(=O)NCc2ccc(C)cc2)cc1S(=O)(=O)N1CCCC1`, for which the activation is 5.16% (inactive).
In the case of `CCc1nnc(NC(=O)c2cc(S(=O)(=O)N3CCCCC3)ccc2C)s1` it was 3.55% (inactive).
As for `O=S(=O)(NCc1cccnc1)c1ccc(Cl)nc1`, the activation is -5.88% (inactive).
The figure for `CC(C)CC(=O)NC(=S)NCc1ccccc1` is -0.72% (inactive); for `O=C(/C=C/c1cccc([N+](=O)[O-])c1)NCCSCc1ccco1` it is -1.08% (inactive).
The figure for `COC(=O)c1cc(S(=O)(=O)N2CCN(c3cc(C)ccc3C)CC2)c[nH]1` is 14.8% (active).
For the compound `O=C(C1CCCO1)N1CCN(S(=O)(=O)c2ccc(Br)cc2)CC1` (stereo unspecified), the activation was 1.59% (inactive).
The figure for `CCOC(=O)c1c(NC(=O)Cn2nc(C(F)(F)F)cc2C)sc2c1CCC2` is 12.1% (active); for `COc1ccc(CN2CCN(C(=O)CCC(=O)Nc3nnc(C(C)C)s3)CC2)cc1F` it is 2.2% (inactive).
The figure for `CN(Cc1cnccn1)C(=O)c1cc(COc2cccc(C(F)(F)F)c2)on1` is 0.68% (inactive); for `COc1ccccc1N(C)S(=O)(=O)c1ccc(C(=O)NC2CCCCCC2)cc1` it is 2.54% (inactive); for `Cc1c(C(=O)N2CCCc3ccccc32)oc2ccccc12` it is 5.91% (inactive).
For the compound `CCc1ccc(NC(=O)CN2C(=O)CSC2=O)cc1`, the activation is 13.7% (active).
In the case of `COc1cccc(/C=N/NC(=O)c2[nH]nc3c2CCc2ccccc2-3)c1O` it was 18.3% (active); in that of `O=S(=O)(NCCCCCCNS(=O)(=O)c1c(F)cccc1F)c1ccc2c(c1)OCCO2`, 2.32% (inactive); in that of `CC1C(C)N(C(=O)CCl)c2ccccc2N1C(=O)CCl` (stereo unspecified), 8.76% (active).
The figure for `O=C(COC(=O)c1ccccc1F)Nc1cc(S(=O)(=O)N2CCOCC2)ccc1N1CCCC1` is -1.44% (inactive); for `O=C(Nc1ccccc1Cc1ccccc1)c1ccc2c(c1)SC1=NS(=O)(=O)CCN12` it is 6.02% (inactive); for `CCCN(CC1CC1)C(=S)NC(=O)c1ccccc1Br` it is -3.6% (inactive).
In the case of `COc1ccc(-c2cc(=O)oc3cc(OCC(=O)N(C)C4CCS(=O)(=O)C4)ccc23)cc1` (stereo unspecified) it was 3.71% (inactive); in that of `O=C(CN(C(=O)c1csnn1)c1cccc(F)c1)NCc1ccc(F)cc1`, -2.96% (inactive); in that of `COC(=O)C1=C(O)/C(=C/c2ccc(OCC(=O)Nc3ccccc3)cc2)N=C1C`, -2.15% (inactive).
Turning to `O=C(Nc1ccc2oc(-c3ccccc3F)nc2c1)c1ccco1`, the activation was 0.88% (inactive).
In the case of `CCc1ccc(CNC(=O)C2CCN(c3nnc(C)c4c(C)n(-c5ccc(C)cc5)nc34)CC2)cc1` it was 11.9% (active); in that of `CC1(C)C(C=C(Cl)Cl)C1C(=O)N(Cc1ccc(Cl)cc1)C1CCS(=O)(=O)C1` (stereo unspecified), 0.53% (inactive).
On to `CC(=O)N1CCN(S(=O)(=O)c2ccc(C)c([N+](=O)[O-])c2)C1C(C)C` (stereo unspecified), for which the activation was 0.82% (inactive).
In the case of `Cc1nn(CC(=O)Nc2ccc3c(c2)OCO3)c(C)c1[N+](=O)[O-]` it was 6.4% (inactive).
In the case of `O=C(NC1CCCC1)c1cc(-c2ccccc2)on1` it was -5.2% (inactive); in that of `COC(=O)CSc1nnc(-c2cccnc2)o1`, 0.3% (inactive); in that of `COc1ccc(C(=O)C2CCCN(C(=O)c3ccc(OC)o3)C2)c(C)c1` (stereo unspecified), -0.4% (inactive).
In the case of `CCCCOc1ccc(NC(=O)CSCC(=O)OCC)cc1`, the activation is -1.74% (inactive).
Consider `C[C@@H](CN1CCC[C@H]1CN1C(N)=NC[C@@H]1Cc1ccccc1)N1C[C@@H](Cc2ccccc2)N(CCCC2CCCC2)C1=N`, for which the activation is -7.1% (inactive).
As for `CCSc1nc2sc3c(c2c(=O)[nH]1)CC(C)(C)OC3`, the activation is 2.29% (inactive).
On to `CCN(CC(=O)Nc1cccc(S(=O)(=O)N2CCCCC2)c1)Cc1ccccc1`, for which the activation is 15.5% (active).
The figure for `Nc1ccc2nn(-c3ccc(Cl)cc3)nc2c1` is 3.34% (inactive).
The figure for `COc1ccccc1NS(=O)(=O)c1ccc(C(=O)N2CCN(c3ccccc3O)CC2)cc1` is -0.27% (inactive).
